Compound activity (PubChem)
HttQ103 aggreg – mutant huntingtin aggregation inhibition. Potency, µM (top dose mostly 46.1 µM), most hits filed as inhibitors. hit rate 1.1% among 220,000. PC12 HttQ103-GFP aggregates, Acumen cytometry, 40 h; note: nearly all actives have a fitted effect of over 60% in size
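Compounds (qHTS titration) were added to PC12 cells expressing an ecdysone-driven HTT exon 1 Q103–GFP fusion after induction with 100 nM tebufenozide. Aggregate formation was measured as GFP objects in cell lysates.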
ALDH1A1 inh – blocks purified human ALDH1A1 activity; hit rate 7.3% among 220,000; Purified ALDH1A1, NADH fluorescence, propionaldehyde substrate; AID 1030; Potency, µM (highest dose often 75.3 µM), usual class: inhibitors; P00352; active = well fitted inhibition curve with a large enough effect, not every such curve was filed as active; inconclusive = small, poorly fitted or top-dose-only effect, or another doubt; inactive = no such curve, though single readings can be large or run the other way
IMPase Li cell – IMPase inhibition in cells with lithium potentiation | Potency, µM (titrated, usually from 59.4 µM), actives largely listed as inhibitors | CHO-M1 cells, IP1 TR-FRET (IP-One), carbachol + lithium | AID 1457 | hit rate 0.35% among 210,000;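 note: IP1 builds up when IMPase is blocked and the TR-FRET signal falls; nearly all actives have a fitted effect of over 50% in size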
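Concentration–response in CHO-M1 cells, lithium-potentiated; 30 min at 37C. IP1 detected by competitive TR-FRET after 10 min lysis at RT. Hill-fitted AC50.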
HTT cytoprotect – protects HTT-Q103 PC12 cells, measured by ATP. PC12 HTT-Q103 induced, cytoprotection, ATP luminescence, 40 h. Potency, µM (series often up to 56.4 µM), actives largely listed as activators. hit rate 0.14% among 230,000. AID 1471; note: nearly all actives have a fitted effect of over 45% in size
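Stable PC12 Q103-GFP cells in serum-supplemented, phenol red-free DMEM; induction by tebufenozide at 100 nM final; compound dose series; cell viability quantified luminescently from ATP.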
IMPase inh – membrane-permeable compound that blocks inositol monophosphatase; CHO-M1 cells, IP1 accumulation, HTRF TR-FRET ratio; inhibition (IP1 accumulation), % at 46.1 µM; 120,000 tested, under 10 active; active = well fitted curve in the direction sought with a large enough effect in the signal ratio, not every such curve was filed as active; inconclusive = small, poorly fitted or top-dose-only effect, or a change in a side signal; inactive = no such curve, though single readings can be large or run the other way; the % refers to the signal ratio;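 note: cells stimulated with carbachol in lithium chloride buffer; higher means more IMPase inhibition seen as more IP1 and lower FRET ratio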
Target sequence (P97697 whole entry, looked up): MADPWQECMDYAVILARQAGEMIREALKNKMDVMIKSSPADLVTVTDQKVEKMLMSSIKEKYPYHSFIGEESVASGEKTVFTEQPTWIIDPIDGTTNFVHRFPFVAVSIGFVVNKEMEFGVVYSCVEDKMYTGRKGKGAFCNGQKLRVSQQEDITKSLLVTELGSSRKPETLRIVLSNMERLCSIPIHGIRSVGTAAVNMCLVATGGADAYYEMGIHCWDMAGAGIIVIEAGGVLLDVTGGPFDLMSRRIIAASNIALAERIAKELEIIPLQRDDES
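CHO-M1 cells (CHO stably expressing M1 receptor), compound up to 46 uM final, stimulated with carbachol (50 uM as added) in buffer with 50mM LiCl, pH 7.4, 30 min at 37C. Cytosolic IP1 read by TR-FRET; AC50 from Hill fits.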
HPGD block – blocks human HPGD enzyme activity | P15428 | purified HPGD, NADH fluorescence kinetic, PGE2 substrate | Potency, µM, usual class: inhibitors | hit rate 4.3% among 150,000 | AID 894; active = well fitted inhibition curve with a large enough effect, not every such curve was filed as active; inconclusive = small, poorly fitted or top-dose-only effect, or another doubt; inactive = no such curve, though single readings can be large or run the other way
Target sequence (P15428 whole entry, looked up): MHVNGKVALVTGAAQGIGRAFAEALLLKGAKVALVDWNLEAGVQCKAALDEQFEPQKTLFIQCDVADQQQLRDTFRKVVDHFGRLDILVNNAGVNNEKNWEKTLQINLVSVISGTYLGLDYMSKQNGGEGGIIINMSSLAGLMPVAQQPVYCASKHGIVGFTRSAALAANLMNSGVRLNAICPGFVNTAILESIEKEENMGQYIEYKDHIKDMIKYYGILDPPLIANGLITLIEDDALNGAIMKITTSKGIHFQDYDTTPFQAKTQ
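NADH formation kinetics: reaction with 30 uM PGE2 and 1 mM NAD+ (final), 20 nM enzyme, Tris-HCl pH 8 with Tween 20, after 15 min compound preincubation at room temperature. Fluorescence change, last versus first of five reads.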
Of the large screens only hits and unclear results are named; the others gave an inactive call. Sampled rows, rich in hits. Any-hit rate of the full collection: about 9.4%. Unless noted, calls come from the whole dose curve; as a rule, active = well fitted curve in the direction sought with a large enough effect; inconclusive = small, poorly fitted or top-dose-only effect, or another doubt; inactive = no such curve, though single readings can be large; an effect the other way counts as inactive or inconclusive.

Cc1cn(C2CC(N=[N+]=[N-])C(CO)O2)c(=O)[nH]c1=O (configuration not stated)	none (no result: HttQ103 aggreg, HTT cytoprotect, IMPase inh)
CN(C)C(=O)c1ccc(-c2cncnc2Nc2ccc(F)cc2)cc1	ALDH1A1 inh 11µM (no result: HttQ103 aggreg, IMPase inh, HPGD block)
CCOC(=O)C1(C)/C(=N/Nc2ccc(Cl)cc2)C(=O)C(=O)N1c1ccccc1 (configuration not stated)	ALDH1A1 inh inconclusive, HPGD block inconclusive
O=C(CSc1nnc(Cc2cccs2)n1-c1ccccc1)Nc1ccc2c(c1)OCCO2	ALDH1A1 inh 7.94µM
CCOC(=O)/C=C1\NC(C)(C)Cc2cc(OC)c(O)cc21	ALDH1A1 inh 11µM, HPGD block 35µM
NC(=O)C1CCN(c2nnnn2-c2ccccc2)CC1	ALDH1A1 inh inconclusive
COC(=O)c1sccc1NC(=O)c1c(-c2ccccc2)noc1C	ALDH1A1 inh 8.9µM (no result: IMPase inh)
O=C(c1ccc(F)cc1)N1CCCCC(Sc2nnnn2-c2ccccc2)C1=O (configuration not stated)	ALDH1A1 inh 4.5µM
COc1ccc(CCNC(C)=O)cc1	none
Cc1ccccc1S(=O)(=O)Cc1ccc(C(=O)NCc2ccc(F)cc2)o1	none (no result: IMPase inh, HPGD block)
CCOC(=O)C1(C)C=C(Nc2ccc(C(=O)O)cc2)C(=O)N1c1ccc(C(=O)O)cc1 (configuration not stated)	none (no result: HttQ103 aggreg, ALDH1A1 inh, IMPase Li cell, HTT cytoprotect, HPGD block)
CCOCCOC(=O)c1ccc(NC(=O)/C=C/c2ccc(OC)c(OC)c2)cc1	none (no result: HttQ103 aggreg, ALDH1A1 inh, IMPase Li cell, HTT cytoprotect, HPGD block)
CCCCOC(=O)c1ccc(NC(=S)NC(=O)c2c(Cl)cnn2CC)cc1	ALDH1A1 inh 3.55µM
CCCS(=O)(=O)c1nc(S(=O)(=O)c2ccc(C)cc2)c(N2CCc3ccccc3C2)s1	ALDH1A1 inh 1.4µM
Cc1nn(-c2ccc([N+](=O)[O-])cc2)c2c1C(c1cccc(Br)c1)N1C(=N2)C(=O)Nc2ccccc21 (configuration not stated)	none (no result: IMPase inh)
CCCCOC(=O)c1ccc(NC(=O)/C(C#N)=C/c2ccc(C)o2)cc1	none (no result: HttQ103 aggreg, ALDH1A1 inh, IMPase Li cell, HTT cytoprotect, HPGD block)
O=C(Nc1ccccc1)Nc1ccc(F)c([N+](=O)[O-])c1	HttQ103 aggreg inconclusive (no result: IMPase inh)
Cc1ccc(S(=O)(=O)Cn2nnnc2C(C)N2CCN(C(=O)c3ccco3)CC2)cc1 (configuration not stated)	ALDH1A1 inh 25µM
Cc1cc(-c2nc3c4c5c(sc4[nH]c(=O)n3n2)CCC5)c(C)o1	HPGD block 20µM
CC(=O)c1c(C)[nH]c(C(=O)N2CCc3ccccc3C2)c1C	HPGD block 18µM
Cc1ccc(Cn2cnc3c(nnn3Cc3ccc(Cl)cc3)c2=O)cc1	none
CC1CC(C)(C)NCc2ccccc21 (configuration not stated)	ALDH1A1 inh 0.56µM, IMPase inh inconclusive (no result: IMPase Li cell, HPGD block)
Clc1ccccc1-c1nn2c(COc3ccccc3)nnc2s1	HttQ103 aggreg inconclusive, ALDH1A1 inh 20µM, HPGD block 28.2µM
CCCCN(CCCNC(=O)CN1C(=O)COc2ccccc21)c1ccccc1	HttQ103 aggreg inconclusive, ALDH1A1 inh 13µM
CC1(C)CC(=O)C2=C(C1)N(c1ccc(F)cc1)C(=O)NC2(C(F)(F)F)C(F)(F)F	ALDH1A1 inh 10µM
CCC(=O)c1ccc(CCCCCC(=O)O)s1	IMPase Li cell inconclusive
CCOC(=O)c1c(N2C(=O)C=CC2=O)sc(C)c1C	HttQ103 aggreg inconclusive, ALDH1A1 inh 0.5µM, HPGD block 2µM
COC(=O)CSC1=C(C#N)C(c2ccccc2)CC(=O)N1 (configuration not stated)	ALDH1A1 inh 16µM
NC(=O)C(=O)NN=C1C2CC3CC(C2)CC1C3	none (no result: IMPase inh, HPGD block)
NC(=O)CCCCn1ccc(NC(N)=NCC(F)(F)F)n1	none (no result: HttQ103 aggreg)
Cn1c(=O)c2c(nc(NCc3ccccc3)n2Cc2ccc(F)cc2)n(C)c1=O	HttQ103 aggreg 20µM
CCCCn1c(=NC(=O)c2ccco2)c(C(=O)OCC)cc2c(=O)n3cccc(C)c3nc21	none (no result: ALDH1A1 inh, IMPase Li cell, IMPase inh, HPGD block)
O=S(=O)(O)c1cc(N=[N+]([O-])c2cc(S(=O)(=O)O)c3ccccc3c2)cc2ccccc12	ALDH1A1 inh inconclusive (no result: HttQ103 aggreg, IMPase inh)
COc1ccc(-n2c(Cc3cccn3C)nnc2SCC(=O)Nc2ccc(Cl)cc2)cc1	ALDH1A1 inh 3.98µM
